Inconclusive results are not listed. The source made the active and inactive calls. Unless noted, calls come from the whole dose curve.
What was measured:
[1] = qHTS assay to identify small molecule agonists of the sonic hedgehog signaling (Shh) pathway (AID 1259368);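 note: NIH/3T3-derived 3T3Gli1-Luc cells carrying a stable Gli1-driven firefly luciferase reporter; series mostly up to about 92 µM; nearly all actives have a fitted effect of over 15% in size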
Outline: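 Cells of a mouse NIH/3T3 clone stably expressing luciferase under the Gli1 transcriptional response element are exposed to test chemicals for 24 hr at 37 C. Pathway activation is detected as a rise in luminescence.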

[2] = qHTS assay to identify small molecule antagonists of the sonic hedgehog signaling (Shh) pathway (AID 1259369); note: nearly all actives have a fitted effect of over 45% in size
Outline: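 Cells are plated and held 4hr at 37 C, compounds (DMSO) are pinned in, conditioned medium is added to stimulate the pathway, and after 24hr luciferase reagent is added for 30min before luminescence is read.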

[3] = molecular target: Estrogen receptor beta (Homo sapiens) (UniProt Q92731); assay: qHTS assay to identify small molecule agonists of the estrogen receptor beta (ER-beta) signaling pathway (AID 1259377; active = well fitted activation curve with a large enough effect in the signal ratio in the repeat runs, not every such curve was filed as active; the % refers to the signal ratio)
Outline: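 ER-beta-UAS-bla HEK293T cells in medium with 2% charcoal-stripped FBS were exposed to compounds for 16 h at 37C. Beta-lactamase reporter activity was read as fluorescence after 2 h with LiveBLAzer B/G FRET substrate at room temperature.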

[4] = molecular target: Estrogen receptor beta (Homo sapiens) (UniProt Q92731); assay: qHTS assay to identify small molecule antagonists of the estrogen receptor beta (ER-beta) signaling pathway (AID 1259378; active = well fitted inhibition curve with a large enough effect in the signal ratio in the repeat runs, not every such curve was filed as active; the % refers to the signal ratio)
Outline: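 ER-beta-UAS-bla HEK293T cells in 2% charcoal-stripped FBS medium treated with compound plus 1nM final 17-beta-estradiol for 16 hr at 37C. Beta-lactamase reporter read by FRET substrate fluorescence after 2 hours at room temperature.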

[5] = qHTS assay to identify small molecule antagonists of the estrogen receptor beta (ER-beta) signaling pathway - cell viability counter screen (AID 1259382; active = well fitted curve in the direction sought with a large enough effect in the repeat runs; an effect the other way counts as inactive or inconclusive; note: series mostly up to about 92 µM; nearly all actives have a fitted effect of over 55% in size)
Outline: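 Cytotoxicity counter screen multiplexed with the beta-lactamase antagonist assay: GripTite HEK293T ER-beta-bla cells were treated 16 hr with test chemicals in the presence of 1nM 17-beta-estradiol, and viability was measured by CellTiter-Glo.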

[6] = molecular target: Estrogen receptor (Homo sapiens) (UniProt P03372); assay: qHTS assay to identify small molecule agonists of the estrogen receptor alpha (ER-alpha) signaling pathway in the presence of an antagonist (AID 1259383); note: top concentration of the series differs between compounds; nearly all actives have a fitted effect of over 15% in size
Outline: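 Agonist-mode confirmation in the presence of the ER antagonist ICI-182,780 at 10.0nM final. Breast-derived VM7Luc4E2 reporter cells were exposed to compounds for 22hr, and ERE-driven luciferase was quantified by luminescence.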

[7] = qHTS assay to identify small molecule agonists or antagonists of the thyroid stimulating hormone receptor (TSHR) signaling pathway - wild type cell line counter screen (AID 1259384)
Outline: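 Wild-type Hek293 cells, 800/well, 18 h at 37C, then compound with Ro20-1724 for 30 min RT. cAMP by HTRF (cAMP-d2/anti-cAMP cryptate), 1 h RT, fluorescence read. 15 concentrations, triplicates.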

[8] = qHTS assay to identify small molecule agonists of the estrogen receptor beta (ER-beta) signaling pathway - cell viability counter screen (AID 1259380; active = well fitted curve in the direction sought with a large enough effect in the repeat runs; an effect the other way counts as inactive or inconclusive; note: nearly all actives have a fitted effect of over 30% in size)
Outline: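 Cytotoxicity is measured in parallel with the reporter screen: after 16 hr compound exposure at 37C and a 2 hr LiveBLAzer step, CellTiter-Glo is added to the same ER-beta-UAS-bla HEK293T wells and luminescence read after 30 min.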

[9] = qHTS assay to identify small molecule agonists of the androgen receptor (AR) signaling pathway in the presence of an antagonist - cell viability counter screen (AID 1259379; active = well fitted curve in the direction sought with a large enough effect in the repeat runs; an effect the other way counts as inactive or inconclusive;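 note: MDA-kb2 human breast cancer cells carrying an MMTV luciferase reporter; series mostly up to about 92 µM; nearly all actives have a fitted effect of over 25% in size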)
Outline: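 Cytotoxicity is assessed by CellTiter-Fluor in MDA-kb2 cells carrying an MMTV-driven luciferase reporter. Cells receive 3.0uM nilutamide plus compounds at 15 concentrations and incubate 16 hr at 37C without CO2 before fluorescence reading.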

[10] = molecular target: Androgen receptor (Homo sapiens) (UniProt P10275); assay: qHTS assay to identify small molecule agonists of the androgen receptor (AR) signaling pathway in the presence of an antagonist (AID 1259381); note: nearly all actives have a fitted effect of over 15% in size
Outline: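 Agonist-mode confirmation screen: human MDA-kb2 cells stably expressing luciferase under an MMTV promoter bearing AR and GR response elements, co-treated with 3.0uM nilutamide (final). Luminescence measured after 16hr compound incubation.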

Measured: Potency

Estrogen receptor (Homo sapiens), sequence (P03372 whole entry, looked up): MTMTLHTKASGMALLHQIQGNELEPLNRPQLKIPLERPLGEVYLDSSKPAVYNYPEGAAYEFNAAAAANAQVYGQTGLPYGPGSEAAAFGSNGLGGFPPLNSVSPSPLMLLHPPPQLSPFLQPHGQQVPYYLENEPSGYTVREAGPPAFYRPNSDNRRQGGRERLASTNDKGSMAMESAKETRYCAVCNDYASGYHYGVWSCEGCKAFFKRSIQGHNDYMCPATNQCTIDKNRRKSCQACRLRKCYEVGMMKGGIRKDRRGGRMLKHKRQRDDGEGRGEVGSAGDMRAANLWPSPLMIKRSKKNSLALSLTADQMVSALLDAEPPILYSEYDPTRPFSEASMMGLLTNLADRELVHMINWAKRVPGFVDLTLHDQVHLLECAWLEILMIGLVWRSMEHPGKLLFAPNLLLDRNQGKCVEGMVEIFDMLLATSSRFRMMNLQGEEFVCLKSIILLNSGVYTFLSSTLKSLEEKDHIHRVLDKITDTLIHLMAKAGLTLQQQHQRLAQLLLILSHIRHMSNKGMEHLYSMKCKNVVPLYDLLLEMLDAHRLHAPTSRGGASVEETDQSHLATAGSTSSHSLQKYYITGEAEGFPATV
Androgen receptor (Homo sapiens), sequence (P10275 whole entry, looked up): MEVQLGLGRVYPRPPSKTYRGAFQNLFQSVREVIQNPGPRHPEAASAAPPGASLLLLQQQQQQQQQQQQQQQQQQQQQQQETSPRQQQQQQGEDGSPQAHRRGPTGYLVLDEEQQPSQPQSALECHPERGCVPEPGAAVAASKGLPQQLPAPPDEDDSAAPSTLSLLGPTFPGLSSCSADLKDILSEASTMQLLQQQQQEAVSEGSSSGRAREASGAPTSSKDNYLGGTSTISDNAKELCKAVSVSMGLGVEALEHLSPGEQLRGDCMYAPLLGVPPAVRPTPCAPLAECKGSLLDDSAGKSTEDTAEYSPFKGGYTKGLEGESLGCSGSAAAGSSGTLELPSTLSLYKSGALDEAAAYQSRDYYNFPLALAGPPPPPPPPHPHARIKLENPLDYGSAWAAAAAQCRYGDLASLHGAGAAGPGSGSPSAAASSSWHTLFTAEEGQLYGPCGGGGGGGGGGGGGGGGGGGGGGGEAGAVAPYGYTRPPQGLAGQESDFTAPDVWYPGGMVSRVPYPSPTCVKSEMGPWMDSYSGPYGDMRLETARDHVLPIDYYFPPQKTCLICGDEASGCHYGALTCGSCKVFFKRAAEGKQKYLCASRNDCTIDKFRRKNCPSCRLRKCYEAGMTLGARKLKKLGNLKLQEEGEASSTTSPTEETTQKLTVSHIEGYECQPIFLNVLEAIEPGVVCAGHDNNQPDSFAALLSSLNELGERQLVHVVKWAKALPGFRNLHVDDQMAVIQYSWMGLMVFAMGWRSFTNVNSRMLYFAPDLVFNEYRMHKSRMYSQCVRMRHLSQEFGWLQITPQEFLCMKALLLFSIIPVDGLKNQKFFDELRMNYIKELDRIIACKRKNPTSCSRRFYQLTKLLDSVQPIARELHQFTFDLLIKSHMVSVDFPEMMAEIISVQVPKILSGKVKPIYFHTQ
Estrogen receptor beta (Homo sapiens), sequence (Q92731 whole entry, looked up): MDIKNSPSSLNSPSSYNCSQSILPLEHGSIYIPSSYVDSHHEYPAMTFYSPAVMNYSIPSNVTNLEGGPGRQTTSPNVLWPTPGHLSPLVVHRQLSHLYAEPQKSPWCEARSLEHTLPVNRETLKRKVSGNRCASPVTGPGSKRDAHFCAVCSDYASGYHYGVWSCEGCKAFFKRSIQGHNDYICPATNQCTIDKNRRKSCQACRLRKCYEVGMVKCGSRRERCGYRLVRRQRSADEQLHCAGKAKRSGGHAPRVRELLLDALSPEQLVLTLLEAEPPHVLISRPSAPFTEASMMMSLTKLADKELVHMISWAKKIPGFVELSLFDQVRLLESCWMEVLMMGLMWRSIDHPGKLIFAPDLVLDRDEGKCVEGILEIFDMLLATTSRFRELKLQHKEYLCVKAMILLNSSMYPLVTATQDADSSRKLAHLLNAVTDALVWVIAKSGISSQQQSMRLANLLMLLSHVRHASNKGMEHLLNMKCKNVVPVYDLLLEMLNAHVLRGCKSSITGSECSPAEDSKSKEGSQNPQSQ

CCCCCC[C@@H](CCC)C(=O)O
not listed: [8] | [9] | [10]
inactive: all other assays above

CCO[Si](C)(OCC)OCC
not listed: [9] | [10]
inactive: all other assays above

N#CCc1ccccc1[N+](=O)[O-]
not listed: [4] | [6] | [10]
inactive: all other assays above

O=C1CC2(CCCC2)CC(=O)N1
not listed: [4] | [5]
inactive: all other assays above

C#CC(C)(O)CC(C)C (configuration not stated)
not listed: [4] | [6] | [10]
inactive: all other assays above

OCc1ccccn1
not listed: [4] | [10]
inactive: all other assays above

O=C(O)c1cccc(C(=O)O)n1
inactive: [1] | [2] | [3] | [9] | [6] | [7]

CCCCCCCCCCCCCCCCCC(=O)OCCCCCCCCCCCCCC(C)C
inactive: [1] | [2] | [9] | [8] | [6] | [7]

CCCCCN(CCCCC)C(=O)C(CCC(=O)O)NC(=O)c1ccc(Cl)c(Cl)c1 (configuration not stated)
inactive: [1] | [2] | [9] | [10] | [6] | [7]

Cc1ncc(CSSCc2cnc(C)c(O)c2CO)c(CO)c1O
not listed: [3] | [4] | [8]
inactive: all other assays above

CCCCC=O
inactive: [1] | [2] | [9] | [8] | [5] | [7]

CC(C)N1C(=O)c2ccccc2C1=O
inactive: [1] | [2] | [9] | [5] | [6] | [7]

OC1OC[C@@H](O)[C@H](O)[C@H]1O (some centres not stated)
inactive: [1] | [2] | [9] | [5]

C=CC(=O)N1CCOCC1
inactive: [1] | [2] | [9] | [8] | [5] | [7]

Source: PubChem BioAssay (Tox21)
